PubChem BioAssay AID1220 (Sanford-Burnham Center for Chemical Genomics, 2008)
In all, about 190,000 compounds went through this assay and about 1,300 (0.68%) were called active. For the sample, actives were picked, then their nearest neighbours and some compounds at random. Unmarked numbers belong to inactive results. No stated cut-off is given here; in the data, active means inhibition above about 50%; inactive means the rest.

Each compound was assayed against Mannose-6-phosphate isomerase (Homo sapiens) (UniProt P34949) (assay: human PMI inhibitors, high substrate, primary screen, biochemical, fluorescence intensity, high mannose 6-phosphate (AID 1220)). Details: recombinant PMI enzyme, coupled fluorescence intensity; at 20 µM; hits give high values.
Sequence of Mannose-6-phosphate isomerase (Homo sapiens) (P34949 whole entry, looked up): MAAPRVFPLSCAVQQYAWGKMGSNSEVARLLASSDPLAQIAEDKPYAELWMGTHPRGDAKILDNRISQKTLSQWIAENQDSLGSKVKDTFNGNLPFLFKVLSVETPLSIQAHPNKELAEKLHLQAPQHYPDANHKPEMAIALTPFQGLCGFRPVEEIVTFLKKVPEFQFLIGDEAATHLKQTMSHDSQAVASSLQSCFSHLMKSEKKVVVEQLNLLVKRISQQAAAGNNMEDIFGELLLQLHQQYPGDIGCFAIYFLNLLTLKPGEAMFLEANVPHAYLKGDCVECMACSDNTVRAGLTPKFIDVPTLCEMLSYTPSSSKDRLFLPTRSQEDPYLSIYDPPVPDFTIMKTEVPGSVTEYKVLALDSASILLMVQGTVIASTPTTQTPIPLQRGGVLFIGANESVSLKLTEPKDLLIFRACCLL
For `Cc1nc2cc3nc(C(F)(F)F)[nH]c3cc2[nH]1`, the inhibition was 52.2% (active). `COc1cc(C2C(C#N)=C(C)NC3=C2C(=O)CC(C)(C)C3)ccc1OCCO` (centres undefined) showed an inhibition of 5.4%. With `CCOCCCNC(=S)Nc1ccc2nc(N3CCCC3)cc(C)c2c1` the inhibition was 50.2% (active). For `S=C(NCCc1ccncc1)Nc1cccc2ccccc12`, the inhibition was 18.9%. For `O=c1nc2s/c(=C\c3ccc(-c4ccccc4[N+](=O)[O-])o3)c(=O)n2nc1-c1ccccc1`, the inhibition was 50.5% (active). In the case of `CCCCOc1ccc(Nc2nc(C)cc(C)c2C#N)cc1`, the inhibition is reported as 6.1%. For `CC(Sc1nncn1C)C(=O)Nc1nnc(-c2ccccc2)s1` (centres undefined), the inhibition was 6%. Work on `Cc1ccc(C)c(N2CCN(C(=S)Nc3ccc4nc(N5CCN(C)CC5)cc(C)c4c3)CC2)c1` yielded an inhibition of 24.4%. Work on `CCCN(CCC)C(=O)CC(c1ccccc1)c1cc(Br)ccc1O` (centres undefined) yielded an inhibition of 17.3%. `N#CCCCN1C(=O)C(=C(C#N)C#N)c2ccccc21` was tested, and the inhibition was 59.5% (active). `Fc1ccccc1-c1nc2ccccc2[nH]1` gave an inhibition of -1.9%. For `CCc1ccc(O)c(N=Cc2ccccc2O)c1`, the inhibition was 23.3%. In the case of `Cc1cc(NC(=O)CN2CCN(S(=O)(=O)c3ccc(Cl)cc3)CC2)no1`, the inhibition is reported as 2.2%. With `COCCCNC(=O)Cc1ccccc1OC` the inhibition was -3.4%. In the case of `CCC1Cc2c(nc(N)c3c(N)nc(N4CCOCC4)c(C#N)c23)O1` (centres undefined), the inhibition is reported as 61.5% (active). Work on `Cc1ccc(OCC(=O)c2cc(C)n(-c3ccccc3)c2C)c([N+](=O)[O-])n1` yielded an inhibition of 21.3%. `COc1ccc(C(=O)n2nnc3ccccc32)cc1OC` showed an inhibition of 6%. `CCOC(=O)C1(Cc2ccc(OC)cc2)CCN(C(=O)CN2CCN(CC)CC2)CC1` gave an inhibition of 12.7%. `CCOC(=O)c1sc(NC(=S)NC(=O)c2ccccc2Cl)c(C(=O)OCC)c1C` gave an inhibition of 5.4%. In the case of `Cc1ccc(NC(=O)c2ccn(C)n2)c(Br)c1`, the inhibition is reported as 6%. `Cc1ccc(-n2nc3ccc(NC(=O)C(C)C)cc3n2)cc1` was tested, and the inhibition was 13.3%. In the case of `O=C1c2ccccc2C(Nc2ccc3c(c2)OCO3)N1Cc1ccco1` (centres undefined), the inhibition is reported as 57.7% (active). `Cc1cc([N+](=O)[O-])ccc1NC(=O)C[n+]1ccc(N(C)C)cc1` gave an inhibition of -1.5%. In the case of `CCOc1cc(NC(=S)Nc2ccccc2)c(OCC)cc1NC(=O)c1ccccc1`, the inhibition is reported as 7.3%. With `CCOC(=O)Cc1csc(SCC(=O)NC(C)C23CC4CC(CC(C4)C2)C3)n1` (centres undefined) the inhibition was 51% (active). In the case of `COc1cc(CN2CCN(Cc3ccc(C)cc3)CC2)c([N+](=O)[O-])cc1OC`, the inhibition is reported as 61.5% (active). Work on `CCNc1ccc(C(=O)OCC)cc1NC(=O)c1cccc(S(=O)(=O)N2CCOCC2)c1` yielded an inhibition of 8.8%. In the case of `CN1CCCN(C(=O)CNC(=O)Cc2ccccc2)CC1`, the inhibition is reported as 4.9%. `CCOc1cc(N2CCOCC2)c(OCC)cc1NC(=O)CSc1cccc[n+]1[O-]` was tested, and the inhibition was 16.7%. In the case of `O=C(OCc1c(F)cccc1Cl)c1cnccn1`, the inhibition is reported as 11.3%. `O=Cc1ccc(O)c(O)c1` was tested, and the inhibition was -5%. In the case of `O=c1c2c([N+](=O)[O-])cc([N+](=O)[O-])cc2sn1-c1ccc(Br)cc1`, the inhibition is reported as 104% (active). Work on `COc1cccc2cc(-c3ccnc(N)n3)oc12` yielded an inhibition of 18.3%. For `CC1CCC/C(=C\Nc2ccc(O)cc2)C1=O` (centres undefined), the inhibition was 57.1% (active). In the case of `Cc1ccc(S(=O)(=O)N2CCC(=O)N(CCOCc3cccc(F)c3)CC2)cc1`, the inhibition is reported as 6.5%. `COc1cc2c(cc1NC(=O)CSc1ccccn1)oc1ccccc12` was tested, and the inhibition was 4.8%. Compound `Cc1ccc(C(C)C)c(OC(=O)/C=C/c2ccccc2)c1` has an inhibition of 6.5%. With `CCCC(=O)c1cc(F)c(N2CCN(S(=O)(=O)c3ccccc3)CC2)cc1C` the inhibition was 14.8%. In the case of `CCCCNC(=O)c1ccc(N2CCC3(CC2)OCCO3)c([N+](=O)[O-])c1`, the inhibition is reported as 2.4%. `Cc1ncc(CC(=O)n2cc(C(=O)c3cc(F)ccc3O)cn2)s1` showed an inhibition of 8.5%. For `COc1oc(-c2ccccc2C)nc1C(F)(F)F`, the inhibition was 1.8%. `COc1cccc(CNc2ccc(F)c(Cl)c2)c1OC` was tested, and the inhibition was -11%. `COc1ccccc1/C=C/C1=NC(=C\C=C/c2ccccc2)/C(=O)O1` was tested, and the inhibition was 0.5%. `COc1cc([C@H](Cc2ccccc2)NC(C)=O)oc(=O)c1` was tested, and the inhibition was 53.9% (active). With `Cc1ccc(C(=O)NNC(=O)c2cccc(S(=O)(=O)N3CCN(c4ccccc4)CC3)c2)cc1` the inhibition was 5.6%. With `O=C(NC(=S)Nc1cnc2ccccc2c1)c1ccccc1` the inhibition was 10.3%. `CC1C2CC(C(S(=O)(=O)N3CCOCC3)C2=O)C1(C)C` (centres undefined) was tested, and the inhibition was 8.3%. `O=S(=O)(Nc1ccc(N2CCOCC2)cc1)c1ccc(Cl)s1` gave an inhibition of -4.9%. With `O=S(=O)(NC1CC2CCC1C2)c1ccc2c(c1)OCCO2` (centres undefined) the inhibition was 3.1%. Work on `NC(=S)N/N=C\c1c2ccccc2cc2ccccc12` yielded an inhibition of -132%. With `CCc1ccc(C(=O)CSc2ncn[nH]2)cc1` the inhibition was -20.5%. `Cc1ccc2cccnc2c1N` was tested, and the inhibition was 70.5% (active). In the case of `CN(C)c1ccc(C=Nc2ccc(N(C)C)cc2)cc1`, the inhibition is reported as 59.2% (active). `CCOc1ccccc1/C=N/NC(=O)c1cccc(S(=O)(=O)N(CC)CC)c1` was tested, and the inhibition was 5.1%.
